Out of some 420,000 compounds screened, about 64,000 (15%) were called active. Not shown: some 27% with an inconclusive outcome. Calls follow the shape of the dose curve; as a rule, active = well fitted inhibition curve with a large enough effect; inconclusive = small, poorly fitted or top-dose-only effect; inactive = flat fitted curve, though single readings scatter. A selection follows. Peptide text beside a SMILES is read from it.
Assay: qHTS for Inhibitors of human tyrosyl-DNA phosphodiesterase 1 (TDP1): qHTS in cells in absence of CPT; also: nearly all actives have a fitted effect of over 55% in size
Details: DT40 Tdp1-/- hTDP1 cells, no CPT, ATP luminescence, 48 h; activity change, negative = growth inhibition: at 46.2 µM (top of the series)
Outline: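 A cellular qHTS used chicken DT40 cells lacking endogenous Tdp1 but carrying stably transfected human TDP1. Compounds were applied without camptothecin, and cell growth kinetics were judged by ATP-dependent luminescence after ≥48 hr.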
% is scaled to controls: 0 for no effect and ±100 for the full control effect; potency is read from the fitted curve at half-maximal effect.

| Compound | activity change, negative = growth inhibition | Potency |
| --- | --- | --- |
| CC(=O)c1ccc(Oc2cc(C)nc(-n3nc(C)cc3C)n2)cc1 |  | 0.58 µM (active) |
| CC(=O)N1CCN(CC(C)(C)NS(=O)(=O)c2ccc(C)cc2)CC1 | 17.7% (inactive) |  |
| CC(C)N1C[C@@H](NCc2ccccc2O)C[C@H]1C(=O)N1CCN(c2cccc(C(F)(F)F)c2)CC1 |  | 18.4 µM (active) |
| Cc1cccc(N2CC(C)Cn3c2nc2c3c(=O)n(CC(=O)OCc3ccccc3)c(=O)n2C)c1 (configuration not stated) |  | 13 µM (active) |
| Cc1ccc(NS(=O)(=O)c2ccc(C)c(NC(=O)COc3ccc4ccccc4c3)c2)c(C)c1 |  | 16.4 µM (active) |
| Cc1ccc(-n2c(SCC(=O)N3CCC(C(=O)O)CC3)nc3ccccc3c2=O)cc1C | -17.9% (inactive) |  |
| COc1ccc(CCOC(=O)CNC(=O)c2ccc(Cl)cc2Cl)cc1 | 11.6% (inactive) |  |
| COc1ccc(CNC(=O)c2c(C)cc(=O)oc2C)cc1OC | -9.12% (inactive) |  |
| COC(=O)c1ccc(N2CCOCC2)c(NC(=O)c2ccc(Br)o2)c1 | 2.37% (inactive) |  |
| O=c1cc(Cl)c2ccccc2n1-c1ccccc1 | -3.55% (inactive) |  |
| CCCCCCSc1nsc(N)n1 | -28% (inactive) |  |
| COC(=O)CNC(=O)C(CCSC)NC(C)=O (configuration not stated) (HELM PEPTIDE1{[ac].[CSCCC(N[*:1])C(=O)[*:2]].G.[CO[*:1]]}$$$$V2.0) | 0.948% (inactive) |  |
| CCSc1sc(CC)cc1C=O | -5.26% (inactive) |  |
| O=C1c2ccccc2-c2ccccc2NC1O (configuration not stated) | 11% (inactive) |  |
| CCCC(=O)Nc1ccc2oc(-c3ccc(O)c(Br)c3)nc2c1 | -12.9% (inactive) |  |
| CCN(CC(=O)NC(=O)NCc1ccccc1)Cc1nc2ccccc2c(=O)[nH]1 | -25.3% (inactive) |  |
| CN(C)CCCN(C(=O)c1ccc(S(=O)(=O)N2CCCCCC2)cc1)c1nc2ccc(Br)cc2s1 |  | 18.4 µM (active) |
| CCCCN(C)C(=O)C1CCN(Cc2ccccn2)CC1 | -10.8% (inactive) |  |
| COc1ccccc1CNC(=O)COC(=O)CNS(=O)(=O)c1ccc(NC(C)=O)cc1 | 11.4% (inactive) |  |
| COC(=O)Cc1ccc(NC(=S)NCc2ccco2)cc1 | -22.3% (inactive) |  |
| COc1ccc(NC2CCCN(C(=O)c3ccccc3-c3ncc[nH]3)C2)cc1 (configuration not stated) | -7.25% (inactive) |  |

| Compound | activity change, negative = growth inhibition | Potency |
| --- | --- | --- |
| Cc1cccc(Cn2c(=O)n(CCC(=O)NCCc3ccc(Cl)cc3)c(=O)c3sccc32)c1 | -14.5% (inactive) |  |
| COc1ccccc1N1CCN(C(=O)c2ccc(NC3=NC4CS(=O)(=O)CC4S3)cc2)CC1 (configuration not stated) | -10.6% (inactive) |  |
| CCOC(CNC(=O)C(=O)NCC(c1ccco1)N1CCN(c2ccc(OC)cc2)CC1)OCC (configuration not stated) | 11.3% (inactive) |  |
| OCC1(CO)CC2(C1)CC(CO)(CO)C2 | 1.95% (inactive) |  |
| CCN(C(=O)COC(=O)Cc1c(F)cccc1Cl)c1c(N)n(Cc2ccccc2)c(=O)[nH]c1=O | -19.8% (inactive) |  |
| COc1ccc(Cl)cc1C(=O)NNC(=S)NC(=O)/C=C/c1ccco1 |  | 23.1 µM (active) |
| CC(=O)N1CCN(S(=O)(=O)c2c(F)cc(F)c(Cl)c2F)CC1 | -23.5% (inactive) |  |
| COc1ccc(CCNC(=O)COC(=O)C2CC2C)cc1 (configuration not stated) | -13.2% (inactive) |  |
| O=C(O)CCCC(=O)Nc1ccccc1-n1ccnc1 | 1.45% (inactive) |  |
| CC(=O)C1=CCC(c2ccccc2)N(S(=O)(=O)c2ccc(C)cc2)C1 (configuration not stated) |  | 23.1 µM (active) |
| CCC(=O)NC(=S)Nc1ccc(NC(=O)c2ccco2)c(Cl)c1 | -4.57% (inactive) |  |
| Cc1nc2c(ncn2-c2ccccc2)c(=O)n1NC(=O)CN1CCCC1 | 3.93% (inactive) |  |
| COc1ccc(NC(=O)C(CC(C)C)NS(=O)(=O)c2ccc3c(c2)CCN3C(C)=O)cc1OC (configuration not stated) | -10.4% (inactive) |  |
| CCOc1ccc(Cn2nnc(C(=O)NCc3ccccc3)c2N)cc1 | -21.3% (inactive) |  |
| CCN(C(=O)Nc1cccc2ccccc12)c1ccccc1 |  | 20.6 µM (active) |
| CN(C)c1cccc2ccccc12 | -21.3% (inactive) |  |
| Cc1[nH]c(=O)c(C(=O)/C=C/c2ccccc2)c2c1CCCC2 |  | 5.8 µM (active) |
| Cc1nn(Cc2ccccc2Cl)c(C)c1NC(=O)Cn1nc([N+](=O)[O-])c(Cl)c1C | -1.09% (inactive) |  |
| CCOc1ccc(-n2c(O)c(/C=N/c3ccnn3Cc3ccncc3)c3ccccc3c2=O)cc1 | 3.46% (inactive) |  |
| COc1ccc(C(C)(NC(C)=O)c2nc(-c3ccc(S(C)(=O)=O)cc3)cs2)cc1 (configuration not stated) | -20.1% (inactive) |  |
| O=c1[nH]c(CN2CCOCC2)nc2cc(Cl)ccc12 | -17.7% (inactive) |  |

| Compound | activity change, negative = growth inhibition | Potency |
| --- | --- | --- |
| Cc1ccccc1OCCC(=O)Nc1c(C)n(C)n(-c2ccccc2)c1=O | 0.764% (inactive) |  |
| CCn1c(C)nc2cc(C(=O)NNS(=O)(=O)c3ccc(C)cc3C)ccc21 | -17.1% (inactive) |  |
| COc1ccc(CCN(C)CCN2C(=O)c3ccccc3C2=O)cc1OC | -23.2% (inactive) |  |
| NS(=O)(=O)c1ccc(Nc2nc(-c3ccccc3)cs2)cc1 | -16.9% (inactive) |  |
| O=C(O/N=C(/c1ccccc1)c1ccncc1)c1ccccc1[N+](=O)[O-] | -19.9% (inactive) |  |
| O=S(=O)(ON(c1ccccc1)S(=O)(=O)c1ccccc1)c1ccccc1 | -27.9% (inactive) |  |
| Cc1csc(=O)n1CCC(=O)OCC(=O)Nc1ccc(N2CCOCC2)cc1 | -5.01% (inactive) |  |
| COc1ccc(S(=O)(=O)NCC(c2ccc(C)cc2)N2CCN(C)CC2)cc1OC (configuration not stated) |  | inactive |
| CCOC(=O)C1CSC(CC(=O)Nc2ccc(OCC)cc2)C(=O)N1 (configuration not stated) |  | inactive |
| Cc1csc(SCC(=O)Nc2ccc(C)c(S(=O)(=O)N(C)C)c2)n1 |  | 18.4 µM (active) |
| CC(=O)N/C(=C/c1ccc(OC(F)F)cc1)C(=O)O | -7.71% (inactive) |  |
| CCN1C(=NCC(C)C)N[C@@H](CCc2ccccc2)[C@H](C(=O)NCC(C)C)[C@H]1C |  | 13 µM (active) |
| CC(=O)Nc1ccc(NC(=S)NC(=O)c2ccc([N+](=O)[O-])c(C)c2)cc1 | -9.77% (inactive) |  |
| COc1ccc(N2C(=O)C3CCCN3C2c2cccs2)cc1 (configuration not stated) | -5.08% (inactive) |  |
| CS(=O)(=O)N(CC(=O)Nc1ccc(F)cc1)C1CCCCC1 | -1.03% (inactive) |  |
| FC(F)(F)c1cc(C(F)(F)F)c2ccc(N3CCN(c4ccccc4)CC3)nc2n1 | -21.5% (inactive) |  |
| CCOC(=O)N1CCN(C(c2cccnc2)c2ccc3cccnc3c2O)CC1 (configuration not stated) |  | 1.64 µM (active) |
| O=C(O)CCN(Cc1ccccc1)S(=O)(=O)c1c(Cl)cccc1Cl | 12.7% (inactive) |  |
| COc1cc(C2C(C#N)=C(C)NC3=C2C(=O)CC(C)(C)C3)ccc1O (configuration not stated) | -9.8% (inactive) |  |
| Cc1ccc(NC(=O)c2ccc(Cl)nc2)cc1S(=O)(=O)N1CCOCC1 |  | 8.2 µM (active) |

Reference: PubChem BioAssay AID686978 (National Center for Advancing Translational Sciences (NCATS), 2013)
